Measurements reported in PubChem BioAssay (NCI).
This is part of a sample that, as a whole, favours compounds with a hit. Of some 83,000 tested, about 20% had one in any assay.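 96-well plates, one dose, 48 hours. Percent growth reported; active if below 10.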 Activity calls are given as the source filed them.

Test system: HL-60(TB) leukemia
Test: NCI-60 one-dose screen, 48 h (100 = growth as untreated, 0 = no growth, -100 = all killed)
Conditions: 10 µM unless noted

Compound | growth
COC(=O)c1oc2c(C(=O)/C=C/c3ccc(OC)cc3)c(OCCCN3CCCCC3)ccc2c1C | -54.7% (active)
COc1ccc(-c2nc(-c3nc4ccc(Cl)cc4[nH]3)c3ccccn23)cc1 | 82.8% (inactive)
COC(=O)c1c2c(c(C)[n+]([O-])c1C)C(=O)C(NCc1ccc(F)c(Cl)c1)=CC2=O | -54.6% (active)
COc1ccc2oc3c(ccc[n+]3C)c(=O)c2c1 | 109% (inactive)
O=C1/C(=N\c2cc(=O)[nH]n2S(=O)(=O)c2ccccc2)Nc2ccccc21 | 102% (inactive)
COc1cccc(-c2ccc3c(c2)NC(=O)/C3=C\c2ccc[nH]2)c1 | -1.26% (active)
O=C1C=CC(=O)c2c1nc1n2CCCC1 | 94.7% (inactive)
CCCCCc1ccnc(CC(=O)c2ccc(OC)cc2)c1 | 110% (inactive)
O=C(/C=C/C12c3ccccc3C(c3ccccc31)C1C(=O)NC(=O)C12)c1ccccn1 (stereo not given) | -11.5% (active)
O=C1CCC(C(=O)N/N=C/c2ccc([N+](=O)[O-])cc2)N1 (stereo not given) | 96.7% (inactive)
CC1(/C=C/c2ccc(-c3ccccc3)cc2)CCn2cnc3ncnc(c32)N1O (stereo not given) | 2.02% (active)
COc1cc2nc3c(=O)n(CCN(C)C)cnn3c(=O)c2cc1OC | 106% (inactive)
O=[N+]([O-])c1c(O)c(CNCCCO)cc(CNCCCO)c1O | 75.8% (inactive)
COc1ccc(-c2[nH]nc(N)c2-c2cc(OC)c3c(c2)OCO3)cc1 | 20.5% (inactive)
COc1ccc(/C=C2\NC(=O)NC2=O)cc1O | 102% (inactive)
Cc1[nH]c(C(=O)Nc2ccccc2OC2CCN(CCN3CCOCC3)CC2)c(Cl)c1Cl | 97.9% (inactive)
COc1ccc(CNCCN2C(=O)c3ccc4c5c(ccc(c35)C2=O)C(=O)N(CCNCc2ccc(OC)cc2)C4=O)cc1 | -63.4% (active)
CCCCn1sc(=O)n(Cc2ccc(CNC(=O)OCc3ccc4c(Br)cc(Br)c(O)c4n3)cc2)c1=O | -60.6% (active)
c1ccc2c(c1)ncn2-c1nc2ccccc2n2c1nc1ccccc12 | 102% (inactive)
CC1=NN(c2ccccc2Cl)C(=O)/C1=C\c1cn(S(=O)(=O)c2ccc(C)cc2)c2ccccc12 | 114% (inactive)

Compound | growth
C#Cc1cccc(NC(=O)C2CCCN(C(=O)CCl)C2)c1 (stereo not given) | 34% [8.25 µM] (inactive)
CCOC(=O)C1CCN(c2ccc(N3C[C@@H](CNCc4ccc(C(=N)N)cc4)OC3=O)cc2)CC1 | 101% (inactive)
COC(=O)c1ccc(NC(=O)CCl)cc1 | 81.6% (inactive)
BrCc1cccc(C[P+](c2ccccc2)(c2ccccc2)c2ccccc2)c1 | 12.2% (inactive)
CO[C@H](C(=O)[C@@H](O)[C@@H](C)O)[C@@H]1Cc2cc3cc(O[C@H]4C[C@@H](O[C@H]5C[C@@H](O)[C@H](O)C(C)O5)[C@H](O)C(C)O4)c(C)c(O)c3c(O)c2C(=O)[C@H]1O[C@H]1C[C@@H](O[C@H]2C[C@@H](O[C@H]3C[C@@H](OC)[C@H](O)C(C)O3)[C@@H](O)C(C)O2)C(O)(O)C(C)O1 (stereo not given in full) | 26.8% (inactive)
N#Cc1c(N)nc(Nc2nc3ccccc3[nH]2)nc1-c1ccc(Cl)cc1 | 106% (inactive)
O=C(Nc1ccccc1OC(=O)c1ccccc1)c1ccccc1 | 0.315% (active)
Cc1c(C(=O)NCCC(=O)NO)sc2ncnc(Nc3ccc(NC(=O)Nc4cccc(C(F)(F)F)c4)cc3)c12 | 105% (inactive)
NCCn1cc(-c2nc(-c3c[nH]c4ncccc34)cs2)c2cc(Br)ccc21 | 51.1% (inactive)
O=C1CCCCCCCCC(O)C(O)CCCC(c2cccs2)O1 (stereo not given) | 77.9% (inactive)
CN1CCN(CCCOC(=O)c2c3c(n4ccccc24)C(=O)c2ncccc2C3=O)CC1 | 30% (inactive)
CCCCC[C@@H]1Cc2cc(O)c(C(=O)O)c3c2[C@H](C[C@@]2(CCCO2)O3)O1 | 86.5% (inactive)
COc1ccc(-c2nnc(COc3ccc(NC(=O)Nc4cccc(C(F)(F)F)c4)cc3F)o2)cc1 | 4.03% (active)
O=C1/C(=C/c2ccccc2)CN(C(=O)C(Cl)Cl)C/C1=C\c1ccccc1 | -15.3% (active)
COc1ccc2[nH]c(O)c(/C=c3/ccc4c(c3)N=C(c3ccc(F)cc3)N=4)c2c1 | 99.9% (inactive)
Brc1ccccc1Cn1c(-c2cncs2)nc2ccccc21 | 79.1% (inactive)
CC(C)(C)[Si](C)(C)OC1[C@@H](O[Si](C)(C)C(C)(C)C)[C@@H](CNC(=O)NC(=O)NC(=O)CCl)O[C@H]1n1cnc2c(NC(=O)Nc3ccccc3)ncnc21 (stereo not given in full) | 19.7% (inactive)
O=C(Cn1cncn1)Nc1ccc(-c2nc3ccccc3s2)cc1 | 102% (inactive)
Nc1nc(Cl)cc(=O)n1Cc1ccccc1 | 100% (inactive)
CC(C)c1ncc([N+](=O)[O-])n1C | 118% (inactive)
